In PubChem BioAssay (NCI):
About 83,000 compounds went through this panel and 20% of them were active in at least one assay; those are over-represented in the sample as a whole.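 Compound tested at a single concentration for 48 hours in 96-well plates; a percent growth value below 10 was scored as active.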 Active and inactive are the calls of the source.

Columns and labels:
Assay in all cases: NCI-60 one-dose screen, 48 h (100 = growth as untreated, 0 = no growth, -100 = all killed)
Settings in all cases: 10 µM unless noted
SR leukemia = system: SR leukemia
RPMI-8226 leukemia = system: RPMI-8226 leukemia
OVCAR-8 ovarian = system: OVCAR-8 ovarian
OVCAR-5 ovarian = system: OVCAR-5 ovarian
OVCAR-4 ovarian = system: OVCAR-4 ovarian
SK-OV-3 ovarian = system: SK-OV-3 ovarian
IGROV1 ovarian = system: IGROV1 ovarian
OVCAR-3 ovarian = system: OVCAR-3 ovarian
HS 578T breast = system: HS 578T breast
NCI/ADR-RES ovarian = system: NCI/ADR-RES ovarian
T-47D breast = system: T-47D breast
BT-549 breast = system: BT-549 breast
MDA-MB-435 melanoma = system: MDA-MB-435 melanoma
SW-620 colon = system: SW-620 colon
MCF7 breast = system: MCF7 breast
HCT-116 colon = system: HCT-116 colon
HCC-2998 colon = system: HCC-2998 colon
KM12 colon = system: KM12 colon

Measured: growth

COc1c(Cl)c2c(c(OC)c1OC)-c1ccc(SC)c(=O)cc1[C@@H](NC(=O)OCC(F)(F)F)CC2
active: SR leukemia -0.191% | RPMI-8226 leukemia 2.59% | OVCAR-3 ovarian -14.2% | BT-549 breast 5.25% | MDA-MB-435 melanoma -36.9% | HCT-116 colon 1.82%
inactive: OVCAR-8 ovarian 20% | OVCAR-5 ovarian 35% | OVCAR-4 ovarian 39.6% | SK-OV-3 ovarian 48.2% | IGROV1 ovarian 13.5% | HS 578T breast 12.1% | NCI/ADR-RES ovarian 14.6% | T-47D breast 43.1% | SW-620 colon 21.9% | MCF7 breast 14.8% | HCC-2998 colon 21.6% | KM12 colon 10.4%

COc1ccc(C(=O)c2cc(OC)c(OC)c(OC)c2)cc1O
inactive: RPMI-8226 leukemia 12.7% | OVCAR-8 ovarian 14.1% | OVCAR-5 ovarian 31.8% | OVCAR-4 ovarian 30.6% | SK-OV-3 ovarian 37.2% | IGROV1 ovarian 16.2% | HS 578T breast 28.8% | T-47D breast 54.7% | BT-549 breast 12% | SW-620 colon 22.3% | HCC-2998 colon 12.4%
active: SR leukemia 7.02% | OVCAR-3 ovarian -6.73% | NCI/ADR-RES ovarian -32.3% | MDA-MB-435 melanoma -41.1% | MCF7 breast 6.25% | HCT-116 colon 4.24% | KM12 colon 9.38%

O=C1c2ccccc2C(=O)c2c([N+](=O)[O-])ccc(Cl)c21
inactive: SR leukemia 54% | RPMI-8226 leukemia 81.8% | OVCAR-8 ovarian 75.2% | OVCAR-5 ovarian 135% | OVCAR-4 ovarian 62.2% | SK-OV-3 ovarian 112% | IGROV1 ovarian 71.5% | OVCAR-3 ovarian 57.1% | HS 578T breast 98.8% | NCI/ADR-RES ovarian 92.4% | T-47D breast 46.7% | BT-549 breast 88.5% | MDA-MB-435 melanoma 106% | SW-620 colon 28.9% | MCF7 breast 71.7% | HCT-116 colon 63.6% | HCC-2998 colon 104% | KM12 colon 79.1%

O=c1ccc(-c2nc(N3CCOCC3)c3ccccc3n2)c[nH]1
inactive: SR leukemia 100% | RPMI-8226 leukemia 101% | OVCAR-8 ovarian 110% | OVCAR-5 ovarian 83.2% | OVCAR-4 ovarian 94.2% | SK-OV-3 ovarian 105% | IGROV1 ovarian 107% | OVCAR-3 ovarian 101% | HS 578T breast 62.5% | NCI/ADR-RES ovarian 96.9% | T-47D breast 77% | BT-549 breast 97.4% | MDA-MB-435 melanoma 99.7% | SW-620 colon 107% | MCF7 breast 89.1% | HCT-116 colon 101% | HCC-2998 colon 105% | KM12 colon 107%

CC(=O)Oc1ccc(/C=N/NC(N)=S)nc1
inactive: SR leukemia 27.9% | RPMI-8226 leukemia 88.7% | OVCAR-8 ovarian 46.3% | OVCAR-5 ovarian 110% | OVCAR-4 ovarian 56% | SK-OV-3 ovarian 88% | IGROV1 ovarian 92.3% | OVCAR-3 ovarian 68% | HS 578T breast 127% | NCI/ADR-RES ovarian 41.9% | T-47D breast 52% | BT-549 breast 32.7% | MDA-MB-435 melanoma 87% | SW-620 colon 60.9% | MCF7 breast 18.4% | HCT-116 colon 70.1% | HCC-2998 colon 55% | KM12 colon 76.5%

O=C1c2ccc3c4c(ccc(c24)C(=O)N1CCCNCc1ccccc1Cl)C(=O)N(CCCNCc1ccccc1Cl)C3=O
active: SR leukemia -34.4% | RPMI-8226 leukemia -28.9% | OVCAR-8 ovarian -38.3% | OVCAR-5 ovarian -39.2% | OVCAR-4 ovarian -96.6% | IGROV1 ovarian -34.1% | OVCAR-3 ovarian -64.4% | HS 578T breast -22.9% | NCI/ADR-RES ovarian -12.3% | T-47D breast -25.5% | BT-549 breast -69% | MDA-MB-435 melanoma -43.7% | SW-620 colon -82.7% | MCF7 breast -78.2% | HCT-116 colon -6.85% | HCC-2998 colon -85.5% | KM12 colon -72.5%
inactive: SK-OV-3 ovarian 28.3%

c1ccc(Cn2cnc3ccc(-c4nc(-c5ccc6c(c5)ncn6C5CCCCC5)cn5ccnc45)cc32)cc1
active: SR leukemia 5.45% | RPMI-8226 leukemia -41.2% | OVCAR-8 ovarian 2.45% | OVCAR-5 ovarian -29% | SK-OV-3 ovarian -22.2% | IGROV1 ovarian 5.81% | OVCAR-3 ovarian -35.7% | HS 578T breast 0.386% | NCI/ADR-RES ovarian 0.531% | T-47D breast -2.12% | BT-549 breast -44.7% | MDA-MB-435 melanoma -6.16% | SW-620 colon 2.17% | MCF7 breast 2.03% | HCT-116 colon -75.7% | HCC-2998 colon -88% | KM12 colon -39.4%
inactive: OVCAR-4 ovarian 16.8%

CCNC(=O)Oc1ccc(/C(=C(\C)c2ccccc2)c2ccc(OCCN3CCCCC3)cc2)cc1
active: SR leukemia 4.98%
inactive: RPMI-8226 leukemia 38.7% | OVCAR-8 ovarian 73.6% | OVCAR-5 ovarian 84.8% | OVCAR-4 ovarian 65.5% | SK-OV-3 ovarian 53.6% | IGROV1 ovarian 79.9% | OVCAR-3 ovarian 69.4% | HS 578T breast 57.5% | NCI/ADR-RES ovarian 66.8% | T-47D breast 24.1% | BT-549 breast 65.2% | MDA-MB-435 melanoma 65.5% | SW-620 colon 59.1% | MCF7 breast 25.8% | HCT-116 colon 40.5% | HCC-2998 colon 84.9% | KM12 colon 50.8%

CCCCCC(=O)Oc1ccc(/C(=C(/C)Cc2ccc(OC)cc2)c2ccc(OCCCN(C)C)cc2)cc1
inactive: SR leukemia 10.9% | RPMI-8226 leukemia 82.7% | OVCAR-8 ovarian 96.2% | OVCAR-5 ovarian 96.4% | OVCAR-4 ovarian 71.4% | SK-OV-3 ovarian 81.5% | IGROV1 ovarian 63.9% | OVCAR-3 ovarian 86.5% | HS 578T breast 59.9% | NCI/ADR-RES ovarian 88.2% | T-47D breast 51.2% | BT-549 breast 88.8% | MDA-MB-435 melanoma 53.2% | SW-620 colon 82.4% | MCF7 breast 20.1% | HCT-116 colon 56.5% | HCC-2998 colon 69.3% | KM12 colon 73.6%

CCN(CC)CC[n+]1cc2cc(OC)c(OC)cc2c2ccc3cc4c(cc3c21)OCO4
inactive: OVCAR-3 ovarian 13.4% | NCI/ADR-RES ovarian 70.5% | T-47D breast 16.2% | MDA-MB-435 melanoma 24.6% | MCF7 breast 11.5% | HCC-2998 colon 18.7%
active: SR leukemia -11.3% | RPMI-8226 leukemia -32.7% | OVCAR-8 ovarian -82.8% | OVCAR-5 ovarian 6.85% | OVCAR-4 ovarian 1.21% | SK-OV-3 ovarian -10.7% | IGROV1 ovarian -44.1% | HS 578T breast -4.12% | BT-549 breast -4.72% | SW-620 colon 9.98% | HCT-116 colon -83% | KM12 colon -82.2%

COc1cc(OC)cc(C(=O)C[n+]2cccc3cc[nH]c32)c1
inactive: SR leukemia 116% | RPMI-8226 leukemia 106% | OVCAR-8 ovarian 103% | OVCAR-5 ovarian 98.9% | OVCAR-4 ovarian 99.3% | SK-OV-3 ovarian 104% | IGROV1 ovarian 94.2% | OVCAR-3 ovarian 106% | HS 578T breast 101% | NCI/ADR-RES ovarian 101% | T-47D breast 100% | BT-549 breast 102% | MDA-MB-435 melanoma 99% | SW-620 colon 99.8% | MCF7 breast 94.2% | HCT-116 colon 97.6% | HCC-2998 colon 107% | KM12 colon 101%

O=C(C[n+]1cccc2ccccc21)c1ccc(O)c(O)c1
active: SR leukemia 7.71% | HCT-116 colon 5.16%
inactive: RPMI-8226 leukemia 17.4% | OVCAR-8 ovarian 49.2% | OVCAR-5 ovarian 88% | OVCAR-4 ovarian 55.1% | SK-OV-3 ovarian 120% | IGROV1 ovarian 48.5% | OVCAR-3 ovarian 35.7% | HS 578T breast 90.6% | NCI/ADR-RES ovarian 75.4% | T-47D breast 42% | BT-549 breast 65.7% | MDA-MB-435 melanoma 88.1% | SW-620 colon 23.8% | MCF7 breast 21.8% | HCC-2998 colon 90.4% | KM12 colon 100%

COc1ccc(OC)c(-c2cc(-c3ccc(Cl)cc3)c3c(N)c(C(=O)c4ccc(Cl)cc4)sc3n2)c1
inactive: SR leukemia 101% | RPMI-8226 leukemia 94.2% | OVCAR-8 ovarian 104% | OVCAR-5 ovarian 96.4% | OVCAR-4 ovarian 93.1% | SK-OV-3 ovarian 89.8% | IGROV1 ovarian 92.1% | OVCAR-3 ovarian 103% | HS 578T breast 115% | NCI/ADR-RES ovarian 103% | T-47D breast 87.2% | BT-549 breast 84.1% | MDA-MB-435 melanoma 107% | SW-620 colon 112% | MCF7 breast 86.2% | HCT-116 colon 95.7% | HCC-2998 colon 100% | KM12 colon 100%

N/C(=N\C(N)=N\c1nc2ccccc2s1)c1cccc(Cl)c1
inactive: SR leukemia 16.6% | RPMI-8226 leukemia 80.8% | OVCAR-8 ovarian 70.8% | OVCAR-5 ovarian 111% | OVCAR-4 ovarian 71.5% | SK-OV-3 ovarian 98.3% | IGROV1 ovarian 75.9% | OVCAR-3 ovarian 99.2% | HS 578T breast 97% | NCI/ADR-RES ovarian 77.4% | T-47D breast 46.9% | BT-549 breast 81.1% | MDA-MB-435 melanoma 99.3% | SW-620 colon 98.5% | MCF7 breast 69.9% | HCT-116 colon 73.8% | HCC-2998 colon 104% | KM12 colon 40.8%

CCOC(=O)CC1CSC(N/N=C/c2ccc(-n3cccn3)cc2)=N1 (stereo unspecified)
inactive: SR leukemia 98.3% | RPMI-8226 leukemia 99.1% | OVCAR-8 ovarian 97.8% | OVCAR-5 ovarian 115% | OVCAR-4 ovarian 109% | SK-OV-3 ovarian 111% | IGROV1 ovarian 114% | OVCAR-3 ovarian 110% | HS 578T breast 97.8% | NCI/ADR-RES ovarian 101% | T-47D breast 106% | BT-549 breast 116% | MDA-MB-435 melanoma 110% | SW-620 colon 106% | MCF7 breast 98.1% | HCT-116 colon 98.7% | HCC-2998 colon 103% | KM12 colon 103%

O=C(CCN1CCCC1)Nc1ccc2c(NCc3ccccc3)c3ccccc3nc2c1
active: SR leukemia -14.8% | RPMI-8226 leukemia -35.3% | OVCAR-8 ovarian 4.52% | OVCAR-4 ovarian -13.8% | SK-OV-3 ovarian -10.9% | IGROV1 ovarian 3.89% | OVCAR-3 ovarian -33.4% | HS 578T breast -10.7% | T-47D breast -5.83% | MDA-MB-435 melanoma -5.11% | SW-620 colon -20.4% | MCF7 breast -5.67% | HCT-116 colon -15.5% | HCC-2998 colon -37.4% | KM12 colon -2.03%
inactive: OVCAR-5 ovarian 14.8% | NCI/ADR-RES ovarian 72.5% | BT-549 breast 16.8%

COC(=O)C1=C(C(=O)ON)C2C=CC1(C(Cc1ccccc1)Nc1ccccc1)O2 (stereo unspecified)
inactive: RPMI-8226 leukemia 11.8% | OVCAR-8 ovarian 91.2% | OVCAR-5 ovarian 105% | OVCAR-4 ovarian 69% | SK-OV-3 ovarian 104% | IGROV1 ovarian 75.9% | HS 578T breast 108% | NCI/ADR-RES ovarian 94.6% | BT-549 breast 106% | MDA-MB-435 melanoma 94.5% | MCF7 breast 83.3% | HCC-2998 colon 93.6% | KM12 colon 103%
active: SR leukemia 4.9% | OVCAR-3 ovarian -100% | T-47D breast -51.1% | SW-620 colon -60% | HCT-116 colon -73.8%
